# Test results as given in PubChem BioAssay (NCATS).
# Values joined by “and” are separate entries in the source; they are usually repeats but may differ in a detail not shown here. Equal values may be shown once. Results filed as inconclusive are left out. Entries that show only a call come without a potency. Active and inactive are the calls of the source. Unless noted, the call rests on the fitted dose curve; in most records, active means well fitted curve in the direction sought with a large enough effect; inconclusive means small, poorly fitted or top-dose-only effect, or another doubt; inactive means no such curve, though single readings can be large; an effect the other way counts as inactive or inconclusive.
# Assays:
# [1] = target: Cytochrome P450 2D6 (Homo sapiens) (UniProt P10635); test: Cytochrome P450 family 2 subfamily D member 6 (CYP2D6) small molecule antagonists: luciferase biochemical (cell-free) qHTS assay (AID 1645840; active means well fitted curve in the direction sought with a large enough effect in the repeat runs; an effect the other way counts as inactive or inconclusive; further: nearly all actives have a fitted effect of over 55% in size; further: potency means the concentration at half of the fitted maximal effect)
# In short: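 P450-Glo CYP2D6 system: proluciferin substrate converted by enzyme to luciferin, read by luminescence proportional to activity. Enzyme-substrate mix with compound 10 min at room temperature, then NADPH regeneration 1 h before detection reagent.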
# [2] = target: N-terminal Xaa-Pro-Lys N-methyltransferase 1 (Homo sapiens) (UniProt Q9BV86); test: Confirmatory qHTS for Inhibitors of N-terminal methyltransferase 1 (NTMT1): MTaseGlo Assay (AID 1645874); further: potency means the concentration at half of the fitted maximal effect; nearly all actives have a fitted effect of over 65% in size
# In short: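 SPKRIA peptide at 1 uM was methylated by 125 nM NTMT1 using 100 uM SAM over 30 min at room temperature, following a 15 min compound preincubation. Product SAH was detected luminescently.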
# [3] = target: Rap guanine nucleotide exchange factor 3 (Homo sapiens) (UniProt O95398); test: Confirmatory qHTS for antagonist of cAMP-regulated guanine nucleotide exchange factor 3 (EPAC1) (AID 1645880); further: potency means the concentration at half of the fitted maximal effect; nearly all actives have a fitted effect of over 55% in size
# In short: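 Released BODIPY-GDP fluoresces less than Rap1-bound BODIPY-GDP; the signal is followed at 480/540 nm at 5-min intervals over 30 min, after 5 min at room temperature. Reactions contain 100 nM EPAC1, 250 nM RAP1B-BODIPY-GDP and 50 uM GDP; results are normalized to ATA and DMSO.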
# [4] = target: Rap guanine nucleotide exchange factor 3 (Homo sapiens) (UniProt O95398); test: Confirmatory qHTS for agonist of cAMP-regulated guanine nucleotide exchange factor 3 (EPAC1) (AID 1645881);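 further: EPAC1 catalysed release of BODIPY-GDP from Rap1B seen as fluorescence loss; nearly all actives have a fitted effect of over 75% in size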
# [5] = target: Rap guanine nucleotide exchange factor 4 (Homo sapiens) (UniProt Q8WZA2); test: Confirmatory qHTS for agonist of cAMP-regulated guanine nucleotide exchange factor 4 (EPAC2) (AID 1645884);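 further: nucleotide exchange releases bodipy-GDP from Rap1 and this lowers its fluorescence; nearly all actives have a fitted effect of over 65% in size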
# [6] = target: Rap guanine nucleotide exchange factor 4 (Homo sapiens) (UniProt Q8WZA2); test: Confirmatory qHTS for antagonist of cAMP-regulated guanine nucleotide exchange factor 4 (EPAC2) (AID 1645885); further: nearly all actives have a fitted effect of over 25% in size
# [7] = target: Rap guanine nucleotide exchange factor 3 (Homo sapiens) (UniProt O95398); test: Counterscreen qHTS for antagonist of cAMP-regulated guanine nucleotide exchange factor 3 (EPAC1) (AID 1645888)
# In short: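 Rap1B-BODIPY-GDP 250 nM + GDP 50 uM; cpds 7-pt, final 9.74 nM–152 uM (activator mode) or from 7.32 nM upwards (inhibitor mode); RT; FI 480/540 nm at 5 and 30 min, then ± cAMP, reread.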
# [8] = target: Cytochrome P450 2C9 (Homo sapiens) (UniProt P11712); test: Cytochrome P450 family 2 subfamily C member 9 (CYP2C9) small molecule antagonists: luciferase biochemical (cell-free) qHTS assay (AID 1645842; active means well fitted curve in the direction sought with a large enough effect in the repeat runs; an effect the other way counts as inactive or inconclusive; further: nearly all actives have a fitted effect of over 55% in size; further: potency means the concentration at half of the fitted maximal effect)
# In short: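 P450-Glo CYP2C9 system: proluciferin substrate with enzyme in mix containing 0.4% BSA, 10 min at room temperature, then NADPH regeneration solution added and incubated 1 h at 37C. Detection reagent stopped reaction; luminescence read after 20 min as RLU.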
# [9] = target: Glutathione peroxidase 1 (Homo sapiens) (UniProt P07203); test: Primary qHTS Assay for Inhibitors of Recombinant Selenoprotein Glutathione Peroxidase 1 (GPX1) (AID 1845191); further: nearly all actives have a fitted effect of over 65% in size
# In short: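 NADPH consumption tracked by fluorescence at 340/450 nm between t=0 and t=15 min, room temperature. Final mix: 10 nM GPX1, 100 nM glutathione reductase, 1 mM GSH, 0.5 mM NADPH, 0.5 mM cumene hydroperoxide, 0.01% BSA; 30 min compound–enzyme preincubation.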
# [10] = target: Phospholipid hydroperoxide glutathione peroxidase GPX4 (Homo sapiens) (UniProt P36969); test: Primary qHTS Assay for Inhibitors of Recombinant Selenoprotein Glutathione Peroxidase 4 (GPX4) (AID 1845192); further: nearly all actives have a fitted effect of over 65% in size
# In short: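 NADPH consumption followed by fluorescence at 340/450 nm, t=0 and after 15 min at room temperature. Reaction started with cumene hydroperoxide (0.5 mM final) after 30 min compound–GPX4 preincubation; final 200 nM GPX4, 100 nM GR, 1 mM GSH, 0.5 mM NADPH.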
# [11] = Stat Signaling Pathway (AID 446; active means well fitted curve in either direction with a large enough effect, not every such curve was filed as active;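 further: ME-180 cervical cancer cells given 40 pM IL-6 alongside compound; SIE-controlled beta-lactamase reporter measured as 460/530 nm FRET emission ratio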)
# In short: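 Compound effects on IL-6-induced STAT reporter activity were measured in ME-180 cells. After overnight culture, cells were co-treated with 40 pM IL-6 for 5 hrs before beta-lactamase substrate loading at room temperature.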
# [12] = target: Glucocorticoid receptor (Homo sapiens) (UniProt P04150); test: GR-GFP Redistribution (AID 450;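 active means compounds whose dose series gives a full or clear partial fitted curve of increased nuclear translocation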; further: potency means the concentration at half of the fitted maximal effect); conditions: U2OS GR-GFP nuclear translocation, laser cytometry, 2 h
# [13] = target: Luciferin 4-monooxygenase (Photinus pyralis) (UniProt P08659); test: Biochemical firefly luciferase enzyme assay for NPC (AID 624030);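 further: purified P. pyralis luciferase at 10 nM with luciferin and ATP substrate; series mostly up to about 59 µM; nearly all actives have a fitted effect of over 70% in size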
# In short: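 Direct inhibition of firefly luciferase enzyme (10 nM final, 50 mM Tris Acetate) assessed by luminescence within 5 minutes. Percent activity scaled between DMSO and PTC124 positive control, with concentration-effect curves classified by fit quality and response.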
# [14] = qHTS drug screen for cell cycle checkpoint inhibitors in PARPi-resistant BRCA-mutant ovarian cancer cell lines. (AID 1963452; calls by dose curve); conditions: PEO1/OlaR viability, CellTiter-Glo luminescence, 96 h, stronger effect = lower value
# In short: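 PEO1, PEO4 and PEO1/OlaR ovarian cancer cells, 600 per well, exposed 96 h at 37C to a dilution series. Viability read by CellTiter-Glo luminescence, normalized to DMSO and empty wells; activity summarized as Z-AUC.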
# [15] = qHTS Assay for Identifying Gametocytocidal Compounds (AID 743244);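 further: actives lower the fluorescent signal which means gametocytes are killed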; conditions: P. falciparum 3D7 stage III-V gametocytes, alamarBlue, 72 h; max response: stronger effect = lower value
# In short: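 Viability read-out was resazurin reduction (alamarBlue, 24 h) measured at Ex 525/Em 598 nm. Beforehand, late-stage (III-V) 3D7 P. falciparum gametocytes at 20,000 cells/well were incubated with compound 72 h at 37C under 5% CO2.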
# Chain of Cytochrome P450 2C9 (Homo sapiens) (P11712 whole entry, looked up): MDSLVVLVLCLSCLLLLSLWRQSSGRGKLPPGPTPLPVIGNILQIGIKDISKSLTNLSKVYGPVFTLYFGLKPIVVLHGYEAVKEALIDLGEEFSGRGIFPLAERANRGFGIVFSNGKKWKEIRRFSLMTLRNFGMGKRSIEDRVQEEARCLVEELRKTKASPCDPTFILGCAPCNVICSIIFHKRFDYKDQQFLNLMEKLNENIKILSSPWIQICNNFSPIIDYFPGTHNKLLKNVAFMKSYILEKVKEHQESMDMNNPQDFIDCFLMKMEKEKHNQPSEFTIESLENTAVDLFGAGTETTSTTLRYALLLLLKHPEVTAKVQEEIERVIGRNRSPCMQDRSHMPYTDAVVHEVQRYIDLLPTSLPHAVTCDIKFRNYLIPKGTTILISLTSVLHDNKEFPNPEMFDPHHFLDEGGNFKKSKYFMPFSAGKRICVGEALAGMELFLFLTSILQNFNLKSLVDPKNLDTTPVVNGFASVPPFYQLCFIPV
# Chain of Rap guanine nucleotide exchange factor 3 (Homo sapiens) (O95398 whole entry, looked up): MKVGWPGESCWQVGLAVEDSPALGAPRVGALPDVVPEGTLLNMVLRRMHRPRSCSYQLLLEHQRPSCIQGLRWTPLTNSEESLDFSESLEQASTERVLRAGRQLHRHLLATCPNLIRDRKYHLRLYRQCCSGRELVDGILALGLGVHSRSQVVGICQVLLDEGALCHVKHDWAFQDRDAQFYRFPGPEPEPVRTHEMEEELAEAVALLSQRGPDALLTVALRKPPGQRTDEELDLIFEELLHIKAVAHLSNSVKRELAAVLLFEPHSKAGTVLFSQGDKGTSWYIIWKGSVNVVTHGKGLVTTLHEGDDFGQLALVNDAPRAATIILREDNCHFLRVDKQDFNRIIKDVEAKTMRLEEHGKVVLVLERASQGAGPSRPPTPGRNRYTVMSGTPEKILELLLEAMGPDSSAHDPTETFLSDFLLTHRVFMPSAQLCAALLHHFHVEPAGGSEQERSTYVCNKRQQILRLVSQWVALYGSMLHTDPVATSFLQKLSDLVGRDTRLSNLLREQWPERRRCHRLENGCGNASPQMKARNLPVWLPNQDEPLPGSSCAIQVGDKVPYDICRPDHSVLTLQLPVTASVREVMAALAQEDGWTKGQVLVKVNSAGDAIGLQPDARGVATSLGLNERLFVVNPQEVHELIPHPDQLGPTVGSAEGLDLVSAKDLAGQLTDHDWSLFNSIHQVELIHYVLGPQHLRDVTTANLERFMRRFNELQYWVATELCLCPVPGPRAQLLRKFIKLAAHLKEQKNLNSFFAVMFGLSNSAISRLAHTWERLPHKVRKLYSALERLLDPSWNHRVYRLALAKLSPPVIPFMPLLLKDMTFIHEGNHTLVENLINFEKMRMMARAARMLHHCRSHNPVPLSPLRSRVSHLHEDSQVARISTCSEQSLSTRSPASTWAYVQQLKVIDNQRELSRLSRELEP
# Chain of Cytochrome P450 2D6 (Homo sapiens) (P10635 whole entry, looked up): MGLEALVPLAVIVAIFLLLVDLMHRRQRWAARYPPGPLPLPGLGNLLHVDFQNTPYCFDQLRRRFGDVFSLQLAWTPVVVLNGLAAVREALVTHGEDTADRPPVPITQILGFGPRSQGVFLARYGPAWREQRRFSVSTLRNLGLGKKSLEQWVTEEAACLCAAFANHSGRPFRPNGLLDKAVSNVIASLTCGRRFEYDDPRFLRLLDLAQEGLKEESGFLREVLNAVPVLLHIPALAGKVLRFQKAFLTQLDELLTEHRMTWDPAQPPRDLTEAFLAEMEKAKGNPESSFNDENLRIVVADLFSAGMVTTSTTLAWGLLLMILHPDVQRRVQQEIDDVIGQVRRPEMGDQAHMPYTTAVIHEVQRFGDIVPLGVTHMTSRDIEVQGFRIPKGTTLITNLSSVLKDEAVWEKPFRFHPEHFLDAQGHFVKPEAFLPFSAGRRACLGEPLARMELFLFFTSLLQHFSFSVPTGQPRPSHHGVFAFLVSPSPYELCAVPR
# Chain of Rap guanine nucleotide exchange factor 4 (Homo sapiens) (Q8WZA2 whole entry, looked up): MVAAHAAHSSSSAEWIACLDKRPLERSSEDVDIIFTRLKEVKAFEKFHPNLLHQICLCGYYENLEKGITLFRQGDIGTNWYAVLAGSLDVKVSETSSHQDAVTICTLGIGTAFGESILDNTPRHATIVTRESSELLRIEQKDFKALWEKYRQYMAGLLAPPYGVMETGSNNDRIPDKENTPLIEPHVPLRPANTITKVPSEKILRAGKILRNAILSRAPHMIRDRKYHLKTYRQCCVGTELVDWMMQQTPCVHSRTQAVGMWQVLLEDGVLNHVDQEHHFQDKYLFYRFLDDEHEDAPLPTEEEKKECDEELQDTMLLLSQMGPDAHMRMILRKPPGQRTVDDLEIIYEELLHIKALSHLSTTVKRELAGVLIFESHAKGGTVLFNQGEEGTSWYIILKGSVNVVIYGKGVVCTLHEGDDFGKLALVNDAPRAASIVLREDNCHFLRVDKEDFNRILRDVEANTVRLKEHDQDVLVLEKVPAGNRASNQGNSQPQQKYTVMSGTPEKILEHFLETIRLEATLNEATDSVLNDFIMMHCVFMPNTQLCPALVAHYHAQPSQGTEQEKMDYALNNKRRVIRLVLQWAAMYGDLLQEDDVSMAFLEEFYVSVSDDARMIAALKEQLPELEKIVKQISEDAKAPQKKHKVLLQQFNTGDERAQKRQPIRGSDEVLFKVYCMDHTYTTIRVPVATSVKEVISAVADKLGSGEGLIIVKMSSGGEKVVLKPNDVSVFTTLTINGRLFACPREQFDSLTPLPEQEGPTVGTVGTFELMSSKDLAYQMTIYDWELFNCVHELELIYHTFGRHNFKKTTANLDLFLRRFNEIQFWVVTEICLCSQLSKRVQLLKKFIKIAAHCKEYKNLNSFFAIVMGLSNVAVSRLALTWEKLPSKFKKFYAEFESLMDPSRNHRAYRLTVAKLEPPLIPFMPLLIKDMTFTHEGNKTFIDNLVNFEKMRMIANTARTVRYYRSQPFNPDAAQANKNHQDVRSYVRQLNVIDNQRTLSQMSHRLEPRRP
# Chain of Phospholipid hydroperoxide glutathione peroxidase GPX4 (Homo sapiens) (P36969 whole entry, looked up): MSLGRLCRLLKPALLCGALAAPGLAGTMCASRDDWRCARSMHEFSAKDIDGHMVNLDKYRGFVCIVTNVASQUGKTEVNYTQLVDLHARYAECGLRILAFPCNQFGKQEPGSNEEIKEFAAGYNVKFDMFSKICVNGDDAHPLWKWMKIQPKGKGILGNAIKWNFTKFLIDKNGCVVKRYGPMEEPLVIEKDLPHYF
# Chain of Glutathione peroxidase 1 (Homo sapiens) (P07203 whole entry, looked up): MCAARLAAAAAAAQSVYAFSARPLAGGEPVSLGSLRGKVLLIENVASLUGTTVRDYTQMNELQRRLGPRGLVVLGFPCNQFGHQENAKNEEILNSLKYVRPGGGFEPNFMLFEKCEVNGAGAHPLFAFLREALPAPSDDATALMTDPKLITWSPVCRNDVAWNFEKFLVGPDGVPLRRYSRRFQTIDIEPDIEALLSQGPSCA
# Chain of N-terminal Xaa-Pro-Lys N-methyltransferase 1 (Homo sapiens) (Q9BV86 whole entry, looked up): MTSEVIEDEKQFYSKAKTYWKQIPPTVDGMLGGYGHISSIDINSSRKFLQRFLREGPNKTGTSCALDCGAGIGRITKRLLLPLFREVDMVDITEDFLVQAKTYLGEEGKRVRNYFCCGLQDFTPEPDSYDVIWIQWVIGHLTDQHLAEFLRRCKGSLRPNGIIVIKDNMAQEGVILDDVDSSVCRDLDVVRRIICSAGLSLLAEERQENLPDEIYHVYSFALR
# Chain of Luciferin 4-monooxygenase (Photinus pyralis) (P08659 whole entry, looked up): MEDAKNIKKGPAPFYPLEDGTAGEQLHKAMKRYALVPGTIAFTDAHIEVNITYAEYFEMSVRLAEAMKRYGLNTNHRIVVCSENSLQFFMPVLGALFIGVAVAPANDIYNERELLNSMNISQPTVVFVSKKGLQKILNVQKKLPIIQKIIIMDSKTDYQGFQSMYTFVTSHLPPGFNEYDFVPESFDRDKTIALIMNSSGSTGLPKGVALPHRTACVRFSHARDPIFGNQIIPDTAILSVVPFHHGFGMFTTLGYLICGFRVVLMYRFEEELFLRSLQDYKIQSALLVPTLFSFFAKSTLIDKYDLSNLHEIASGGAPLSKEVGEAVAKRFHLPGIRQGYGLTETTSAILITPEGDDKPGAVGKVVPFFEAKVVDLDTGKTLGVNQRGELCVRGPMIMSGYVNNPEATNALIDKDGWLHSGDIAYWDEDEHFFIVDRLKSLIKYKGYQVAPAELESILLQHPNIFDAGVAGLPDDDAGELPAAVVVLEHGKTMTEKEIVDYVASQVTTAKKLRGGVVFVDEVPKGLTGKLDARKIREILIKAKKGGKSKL
# Chain of Glucocorticoid receptor (Homo sapiens) (P04150 whole entry, looked up): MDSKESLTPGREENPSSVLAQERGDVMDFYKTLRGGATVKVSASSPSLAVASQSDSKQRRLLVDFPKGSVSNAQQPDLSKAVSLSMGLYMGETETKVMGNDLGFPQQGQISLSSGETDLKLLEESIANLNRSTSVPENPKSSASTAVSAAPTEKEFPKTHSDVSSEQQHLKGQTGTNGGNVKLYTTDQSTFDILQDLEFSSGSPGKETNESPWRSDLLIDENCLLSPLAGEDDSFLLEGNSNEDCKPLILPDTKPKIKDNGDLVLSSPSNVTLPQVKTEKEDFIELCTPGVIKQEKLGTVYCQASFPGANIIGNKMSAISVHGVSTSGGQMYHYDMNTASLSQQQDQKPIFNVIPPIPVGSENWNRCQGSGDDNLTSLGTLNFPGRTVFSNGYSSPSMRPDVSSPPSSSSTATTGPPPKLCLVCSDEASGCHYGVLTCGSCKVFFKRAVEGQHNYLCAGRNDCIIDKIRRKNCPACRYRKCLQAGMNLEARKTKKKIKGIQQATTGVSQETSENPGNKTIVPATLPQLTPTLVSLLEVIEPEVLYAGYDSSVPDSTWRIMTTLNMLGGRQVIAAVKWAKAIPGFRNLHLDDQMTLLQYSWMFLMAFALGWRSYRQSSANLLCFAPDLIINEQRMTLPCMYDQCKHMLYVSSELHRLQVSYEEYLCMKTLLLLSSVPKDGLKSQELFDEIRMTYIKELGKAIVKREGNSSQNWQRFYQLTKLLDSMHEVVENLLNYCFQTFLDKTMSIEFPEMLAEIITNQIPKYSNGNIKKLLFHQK
structure (smiles),measurement,setting,value
O=C(CSc1nc(-c2ccc(F)cc2)nc2c1Cc1ccccc1O2)Nc1cccc(C(=O)O)c1,Potency,[1],inactive
same,Potency,[2],6.02 µM (active)
same,Potency,[3],6.01 µM (active) and 151 nM (active)
same,Potency,[4],inactive
same,Potency,[5],inactive
same,Potency,[6],inactive
same,Potency,[7],inactive
CCOC(C(=O)N(C)CCN(C)CCc1ccccc1)(c1ccccc1)c1ccccc1,Potency,[8],6.01 µM (active)
N[C@@H]1CCCCN(c2c(F)cc3c(=O)c(C(=O)O)cn(C4CC4)c3c2Cl)C1,Potency,[1],inactive
same,Potency,[8],inactive
same,Potency,[9],inactive
same,Potency,[10],inactive
Cc1cc(Cl)ccc1NC(=O)Cn1nc(C)c2c(C)n(-c3ccccc3)nc2c1=O,Potency,[1],inactive
same,Potency,[3],84.9 µM (active)
same,Potency,[4],inactive
same,Potency,[5],inactive
same,Potency,[6],inactive
same,Potency,[7],inactive
C[C@@H]1C[C@H]2[C@@H]3C[C@H](F)C4=CC(=O)C=C[C@]4(C)[C@@]3(F)[C@@H](O)C[C@]2(C)[C@@]1(O)C(=O)COC(=O)C(C)(C)C,outcome,[11],inactive
same,Potency,[12],0.00124 µM (active)
same,Potency,[13],inactive
same,Potency,[1],inactive
same,Potency,[8],9.52 µM (active)
same,Potency,[9],inactive
same,Potency,[10],inactive
C#C[C@]1(O)CC[C@@H]2[C@@H]3CCC4=CCCC[C@@H]4[C@H]3C(=C)C[C@@]21CC,Potency,[1],inactive
same,Potency,[8],3.38 µM (active)
same,Potency,[9],inactive
Cc1cc2c(F)c(Oc3ncnn4cc(OC[C@@H](C)OC(=O)[C@H](C)N)c(C)c34)ccc2[nH]1,Potency,[1],10.7 µM (active)
same,Potency,[8],2.39 µM (active)
same,Potency,[9],inactive
same,Z-AUC,[14],1.46 (inactive)
same,Z-AUC,[14]; measured here: PEO1 parental Z-AUC,0.526
same,Z-AUC,[14]; measured here: PEO4 Z-AUC,0.822
Cc1cccc2nc(-c3ccccn3)c(Nc3ccccc3)n12,Potency,[8],1.2 µM (active)
CC[C@H]1OC(=O)[C@H](C)[C@@H](O[C@H]2C[C@@](C)(OC)[C@@H](O)[C@H](C)O2)[C@H](C)[C@@H](O[C@@H]2O[C@H](C)C[C@H](N(C)C)[C@H]2O)[C@](C)(OC)C[C@@H](C)C(=O)[C@H](C)[C@@H](O)[C@]1(C)O,max response,[15],-5.34% (inactive)
same,Potency,[1],inactive
same,Potency,[8],inactive
same,Potency,[9],inactive
same,Potency,[10],inactive
Cc1ccc(/C=C2\C(=O)C3(C)CCC2C3(C)C)cc1 (centres undefined),Potency,[1],inactive
same,Potency,[8],8.49 µM (active)
same,Potency,[9],inactive
same,Potency,[10],inactive
